SMILES strings stand for the structures. Several values for one entry are separate records, joined by “and”; a condition that tells them apart may be missing. Equal values may be shown once. Records with an inconclusive call do not appear. More than one record can exist for a structure, and the calls need not agree. Activity calls are given as the source filed them. How the source made its calls, unless noted: active means hit-call score of the fitted dose curve at least 0.9, where 1 is the maximum; inactive means score below 0.9.

Experiment [1] in a line: ATG_TAL_CIS: Attagene CIS-FACTORIAL HepG2 Assay for human TAL Basal Promoter (AID 2282966).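 Further: background control endpoint measuring basal TAL promoter reporter mRNA not a specific factor.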 Particulars: HepG2 Attagene cis-factorial TAL promoter reporter; actives raise or lower the signal. Summed up: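 Basal-promoter background-control endpoint from a multiplexed HepG2 reporter panel. Cells were exposed 24 h, then reporter mRNA was read by RT-PCR/CE fluorescence and fitted in both directions relative to DMSO.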

The nature of experiment [2]: ATG_TGFb_CIS: Attagene CIS-FACTORIAL HepG2 Assay for human Transforming Growth Factor (TGF) (AID 2282967). Conditions: HepG2 Attagene CIS TGFb reporter, mRNA transcription; actives raise or lower the signal. Summed up: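 Transient MRTU transfection of HepG2 (FuGene 6). Dose 24 h. TriZol RNA, oligo(dT) RT, PCR, 6-FAM primer extension, HpaI cut, CE. Bidirectional fit, DMSO = baseline.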

Experiment [3] is described as follows: ATG_VDRE_CIS: Attagene CIS-FACTORIAL HepG2 Assay for human Vitamin D Receptor Element (VDRE) (AID 2282968). Particulars: HepG2 VDRE cis-reporter transcription, actives raise or lower the signal. Summed up:
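Readout is VDRE-driven reporter mRNA reflecting endogenous factor activity in human HepG2 cells, sampled 24 h post-dose. Quantification used labelled RT-PCR products separated by capillary electrophoresis; bidirectional analysis relative to DMSO.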

The target of experiment [4] is Nuclear receptor subfamily 1 group I member 3 (Homo sapiens) (UniProt Q14994). The experiment can be described thus: ATG_CAR_TRANS: Attagene TRANS-FACTORIAL HepG2 Assay for human Constitutive Androstane Receptor (CAR) (AID 2282969; active means hit-call score of the fitted dose curve at least 0.9, where 1 is the maximum;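 further: activators raise reporter mRNA above DMSO so AC50 marks induction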). Particulars: HepG2 Attagene TRANS-FACTORIAL CAR reporter. Summed up: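 Signal is reporter mRNA induction relative to DMSO, measured 24 h after dosing by RT-PCR with fluorescent primer extension and capillary electrophoresis. Human HepG2 liver cells carried transiently transfected chimeric NR-Gal4/GAL4-UAS reporter constructs.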
Sequence of Nuclear receptor subfamily 1 group I member 3 (Homo sapiens) (Q14994 whole entry, looked up, the tested form may be a part): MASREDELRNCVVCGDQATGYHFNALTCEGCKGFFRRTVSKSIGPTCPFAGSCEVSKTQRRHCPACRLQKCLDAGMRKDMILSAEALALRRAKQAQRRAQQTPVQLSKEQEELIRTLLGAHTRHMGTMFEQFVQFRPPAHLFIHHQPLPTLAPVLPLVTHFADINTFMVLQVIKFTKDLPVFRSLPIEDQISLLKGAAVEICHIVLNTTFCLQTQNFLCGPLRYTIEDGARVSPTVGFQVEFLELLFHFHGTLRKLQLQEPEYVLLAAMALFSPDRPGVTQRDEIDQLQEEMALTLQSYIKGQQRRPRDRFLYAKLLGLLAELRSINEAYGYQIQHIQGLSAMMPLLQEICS

Experiment [5] concerns the target Estrogen receptor (Homo sapiens) (UniProt P03372). The experiment can be described thus: ATG_ERa_TRANS: Attagene TRANS-FACTORIAL HepG2 Assay for human Estrogen Receptor alpha (ERa) (AID 2282970; active means hit-call score of the fitted dose curve at least 0.9, where 1 is the maximum). Conditions: HepG2 Attagene TRANS ERa GAL4 reporter, mRNA. Summed up:
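Gal4-fusion ERa transactivation, measured as reporter transcript level in transiently transfected HepG2 cells. Exposure 24 h; RT-PCR plus capillary electrophoresis with fluorescence detection.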

Experiment [6] concerns the target Steroid hormone receptor ERR1 (Homo sapiens) (UniProt P11474). The experiment can be described thus: ATG_ERRa_TRANS: Attagene TRANS-FACTORIAL HepG2 Assay for human Estrogen-Related Receptor alpha (ERRa) (AID 2282971; active means hit-call score of the fitted dose curve at least 0.9, where 1 is the maximum). Conditions: HepG2 Attagene TRANS reporter, ERRa transactivation. Summed up:
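HepG2 cells transiently transfected with GAL4-UAS reporter units and chimeric NR-Gal4 constructs; after 24 hour compound incubation, reporter mRNA quantified by RT-PCR, fluorescent labelling and capillary electrophoresis, gain of signal versus DMSO.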

The target of experiment [7] is X-box-binding protein 1 (Homo sapiens) (UniProt P17861). The experiment in a line: ATG_Xbp1_CIS: Attagene CIS-FACTORIAL HepG2 Assay for human X-box Binding Protein 1 (XBP1) (AID 2282972). Conditions: HepG2 XBP1 cis-element reporter, Attagene multiplex; actives raise or lower the signal. Summed up:
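Reporter transcripts were quantified by RT-PCR with fluorescent primer extension and capillary electrophoresis after 24 h chemical exposure. Cells: transiently transfected HepG2 carrying cis-regulated reporter constructs; data fitted bidirectionally relative to DMSO.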

Experiment [8] in a line: ATG_M_19_TRANS: Attagene TRANS-FACTORIAL HepG2 Assay for M19 Transcription Factor (Internal Marker) (AID 2282974; active means hit-call score of the fitted dose curve at least 0.9, where 1 is the maximum). Conditions: HepG2 Attagene TRANS-FACTORIAL M19 internal marker reporter. An outline of the steps:
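Using RT-PCR and capillary electrophoresis, reporter mRNA from transiently transfected human HepG2 cells was quantified following 24 h exposure; activity was fitted in the positive direction against DMSO.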

Experiment [9] in a line: ATG_Hpa5_TRANS: Attagene TRANS-FACTORIAL HepG2 Assay for human GAL4-Hpa5 Hepatocyte Transcription Factor Basal Promoter (AID 2282975; active means hit-call score of the fitted dose curve at least 0.9, where 1 is the maximum;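 further: hits are increases in reporter mRNA over DMSO baseline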). Particulars: HepG2 Attagene GAL4-Hpa5 transcription reporter. Summed up:
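Gain-of-signal versus DMSO is fitted for reporter mRNA quantified by RT-PCR and capillary electrophoresis after 24 h exposure. This endpoint is an internal background marker in transiently transfected HepG2 cells carrying GAL4-UAS reporter units.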

The target of experiment [10] is Androgen receptor (Homo sapiens) (UniProt P10275). The experiment can be described thus: ATG_AR_TRANS: Attagene TRANS-FACTORIAL HepG2 Assay for human Androgen Receptor (AR) (AID 2282973; active means hit-call score of the fitted dose curve at least 0.9, where 1 is the maximum). Conditions: HepG2 Attagene TRANS-FACTORIAL AR reporter transcription. On the procedure:
ATG_TRANS is a cell-based, multiplexed-readout assay that uses HepG2, a human liver cell line, with measurements taken at 24 hours after chemical dosing in a 24-well plate.ATG_AR_TRANS is one of 30 assay component(s) measured or calculated from the ATG_TRANS assay. It is designed to make measurements of mRNA induction, a form of inducible reporter, as detected with fluorescence intensity signals by Reverse transcription polymerase chain reaction (RT-PCR) and Capillary electrophoresis technology.Data from the assay component ATG_AR_TRANS was analyzed into 1 assay endpoint. This assay endpoint, ATG_AR_TRANS, was analyzed in the positive analysis fitting direction relative to DMSO as the negative control and baseline of activity. Using a type of inducible reporter, measures of mRNA for gain-of-signal activity can be used to understand the reporter gene at the transcription factor-level as they relate to the gene AR. Furthermore, this assay endpoint can be referred to as a primary readout, because this assay has produced multiple assay endpoints where this one serves a reporter gene function. To generalize the intended target to other relatable targets, this assay endpoint is annotated to the nuclear receptor intended target family, where the subfamily is steroidal.
Human liver HepG2 cells are transiently transfected with multiple reporter transcription units (MRTUs) in 6-well plates using FuGene 6 reagent (Roche; 3 ml FuGene/1 mg DNA). The MRTU constructs are regulated by a cis-regulating element (promoter). […] A major difference between the CIS and TRANS system is that in CIS activities of endogenous TFs are measured, whereas the TRANS assay evaluates changes in activities of exogenous, chimeric NR-Gal4 proteins. […] At the end of 24 hour incubation, total RNA was isolated using TriZol reagent (Invitrogen). The isolated RNA is then reverse-transcribed using oligo(dT) primer and Mo-MLV reverse transcriptase (Invitrogen) with DNAse I (Ambion) treatment for 30 min. The one-tenth of the produced cDNA was amplified by PCR using Taq DNA polymerase (Invitrogen) and two reporter sequence-specific primers. The PCR products were fluorescently labeled by primer extension with 6-arboxyfluorescein (6-FAM) 5'-labeled reporter sequence-specific primer (2 min at 95 C, 20 s at 68 C and 10 min at 72 C) and these products were digested with 5U of HpaI (New England Biolabs) for 2h at 37 C. The fragments were purified using Qiaquick PCR columns (Qiagen), analyzed on an ABI 3130xL genetic analyzer (Applied Biosystems) with peak positions identified by using a set of X-rhodamine (ROX)-labeled MapMarker1000 molecular weight standards (BioVentures). The raw capillary electrophoresis data was processed using Attagraph software (Attagene).

Sequence of Estrogen receptor (Homo sapiens) (P03372 whole entry, looked up, the tested form may be a part): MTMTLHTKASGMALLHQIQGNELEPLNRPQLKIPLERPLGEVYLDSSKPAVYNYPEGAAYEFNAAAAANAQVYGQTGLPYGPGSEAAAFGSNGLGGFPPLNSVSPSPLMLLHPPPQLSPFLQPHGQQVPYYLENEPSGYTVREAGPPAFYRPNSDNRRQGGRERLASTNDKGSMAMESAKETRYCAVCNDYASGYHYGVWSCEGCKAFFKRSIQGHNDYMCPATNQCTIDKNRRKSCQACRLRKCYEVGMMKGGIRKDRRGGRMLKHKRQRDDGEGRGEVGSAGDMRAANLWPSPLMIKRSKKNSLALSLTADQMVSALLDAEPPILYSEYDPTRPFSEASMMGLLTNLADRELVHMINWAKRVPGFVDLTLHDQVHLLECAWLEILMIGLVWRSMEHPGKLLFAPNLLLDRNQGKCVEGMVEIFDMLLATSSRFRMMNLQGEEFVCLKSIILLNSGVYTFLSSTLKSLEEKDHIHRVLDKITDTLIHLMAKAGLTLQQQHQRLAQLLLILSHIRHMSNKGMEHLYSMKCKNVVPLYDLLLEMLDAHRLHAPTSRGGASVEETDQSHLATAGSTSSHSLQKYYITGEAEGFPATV
Sequence of X-box-binding protein 1 (Homo sapiens) (P17861 whole entry, looked up): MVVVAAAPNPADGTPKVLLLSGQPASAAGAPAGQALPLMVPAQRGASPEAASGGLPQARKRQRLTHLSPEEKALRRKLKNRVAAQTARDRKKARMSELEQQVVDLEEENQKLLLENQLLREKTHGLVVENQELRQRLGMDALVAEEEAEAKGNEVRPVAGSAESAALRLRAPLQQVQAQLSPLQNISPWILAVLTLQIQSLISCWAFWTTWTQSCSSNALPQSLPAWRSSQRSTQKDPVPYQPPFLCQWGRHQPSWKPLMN
Sequence of Androgen receptor (Homo sapiens) (P10275 whole entry, looked up): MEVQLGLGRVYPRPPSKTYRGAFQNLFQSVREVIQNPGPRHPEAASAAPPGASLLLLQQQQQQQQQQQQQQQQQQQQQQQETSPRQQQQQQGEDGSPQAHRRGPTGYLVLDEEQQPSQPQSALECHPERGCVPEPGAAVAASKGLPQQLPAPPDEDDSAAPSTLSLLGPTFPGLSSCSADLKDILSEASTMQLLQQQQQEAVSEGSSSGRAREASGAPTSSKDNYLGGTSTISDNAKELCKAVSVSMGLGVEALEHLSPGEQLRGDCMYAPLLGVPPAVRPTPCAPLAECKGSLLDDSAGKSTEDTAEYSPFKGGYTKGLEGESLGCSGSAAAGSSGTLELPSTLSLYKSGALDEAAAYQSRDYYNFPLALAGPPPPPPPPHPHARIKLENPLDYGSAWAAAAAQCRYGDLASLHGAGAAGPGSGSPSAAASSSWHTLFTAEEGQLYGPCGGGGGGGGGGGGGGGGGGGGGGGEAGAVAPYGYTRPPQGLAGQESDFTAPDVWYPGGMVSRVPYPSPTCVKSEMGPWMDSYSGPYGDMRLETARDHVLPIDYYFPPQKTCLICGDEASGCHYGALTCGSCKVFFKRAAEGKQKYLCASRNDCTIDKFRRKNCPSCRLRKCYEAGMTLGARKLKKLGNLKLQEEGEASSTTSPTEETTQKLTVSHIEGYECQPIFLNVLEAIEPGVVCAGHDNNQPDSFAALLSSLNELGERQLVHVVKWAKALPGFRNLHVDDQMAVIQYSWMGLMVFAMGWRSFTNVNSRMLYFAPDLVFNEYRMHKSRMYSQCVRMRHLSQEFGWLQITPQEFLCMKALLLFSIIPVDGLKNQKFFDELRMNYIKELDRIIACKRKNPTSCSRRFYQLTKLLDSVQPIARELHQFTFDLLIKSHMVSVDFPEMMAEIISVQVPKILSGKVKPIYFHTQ
Sequence of Steroid hormone receptor ERR1 (Homo sapiens) (P11474 whole entry, looked up, the tested form may be a part): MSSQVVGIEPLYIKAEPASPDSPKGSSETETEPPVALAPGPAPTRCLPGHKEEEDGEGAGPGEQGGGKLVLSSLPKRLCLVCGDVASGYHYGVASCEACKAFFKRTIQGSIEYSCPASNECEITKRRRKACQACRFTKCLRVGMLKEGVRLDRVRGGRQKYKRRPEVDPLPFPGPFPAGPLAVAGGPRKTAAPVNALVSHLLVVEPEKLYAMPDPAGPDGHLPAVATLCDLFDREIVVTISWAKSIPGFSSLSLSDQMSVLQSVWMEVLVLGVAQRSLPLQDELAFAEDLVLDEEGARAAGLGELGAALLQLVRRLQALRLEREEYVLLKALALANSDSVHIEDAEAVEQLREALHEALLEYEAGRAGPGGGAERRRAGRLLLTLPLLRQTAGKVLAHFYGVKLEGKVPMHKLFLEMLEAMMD

Consider `CNC(=O)Oc1ccccc1OC(C)C`, for which the call in experiment [1], in [2], in experiment [3], in [4], in experiment [5] and in [6] was inactive. Moreover, the outcome in experiment [7] and in experiment [8] was inactive.
Take `O=S1OCC2C(CO1)C1(Cl)C(Cl)=C(Cl)C2(Cl)C1(Cl)Cl` (stereo not drawn): the molecule was classed as inactive in experiment [1], in experiment [3], in experiment [4], in experiment [7] and in experiment [8]. Further, the AC50 in [5] was 2.04 µM (active).
Consider `CN1CSC(=S)N(C)C1`, for which the molecule was classed as inactive in experiment [1], in experiment [4] and in experiment [6]. Further, the values for the AC50 in [3] and in experiment [7] were 78.3 µM (active) and 50 µM (active), respectively.
On to `COc1nn(CSP(=S)(OC)OC)c(=O)s1`, for which the molecule was called inactive in experiment [1], in [4], in experiment [5], in experiment [7] and in experiment [9]. The AC50 in experiment [3] is 50 µM (active).
As for `O=C(O)CCCOc1ccc(Cl)cc1Cl`, the molecule was classed as inactive in experiment [1], in experiment [3], in experiment [4], in experiment [7], in [10] and in experiment [8]. Also, in experiment [9], the molecule was called inactive.
For `CCC(C)(C)C(=O)OC1=C(c2ccc(Cl)cc2Cl)C(=O)OC12CCCCC2`, the molecule was called inactive in experiment [1], in [3], in experiment [6], in experiment [7], in experiment [8] and in experiment [9].
On to `CCCN(CCC)c1c([N+](=O)[O-])cc(C(F)(F)F)cc1[N+](=O)[O-]`, for which the molecule was classed as inactive in experiment [1], in [4], in experiment [7], in [8] and in experiment [9]. In addition, the results for the AC50 in experiment [3] and in experiment [5] were 13.4 µM (active) and 35.9 µM (active), respectively.
Regarding `COC(=O)c1ccccc1S(=O)(=O)NC(=O)N(C)c1nc(C)nc(OC)n1`, the result in experiment [1], in experiment [4] and in experiment [7] was inactive.
On to `CC(C)(C)C(O)C(Oc1ccc(Cl)cc1)n1cncn1` (stereo not drawn), for which the call in experiment [1], in [3], in experiment [4], in experiment [7], in experiment [8] and in experiment [9] was inactive.
With `CCS(=O)(=O)c1cccnc1S(=O)(=O)NC(=O)Nc1nc(OC)cc(OC)n1`, the molecule was classed as inactive in experiment [1], in [3], in experiment [4], in experiment [6] and in experiment [7].
Turning to `Oc1ccc(Cl)cc1Cc1ccccc1`, the outcome in experiment [1], in experiment [4], in [7], in experiment [10] and in [8] was inactive. For the same molecule, in [7], the AC50 is 7.32 µM (active) and 11.2 µM (active) and 15.9 µM (active).
For `CC[C@H](C)[C@H]1O[C@]2(C=C[C@@H]1C)C[C@@H]1C[C@@H](C/C=C(\C)[C@@H](O[C@H]3C[C@H](OC)[C@@H](O[C@H]4C[C@H](OC)[C@@H](O)[C@H](C)O4)[C@H](C)O3)[C@@H](C)/C=C/C=C3\CO[C@@H]4[C@H](O)C(C)=C[C@@H](C(=O)O1)[C@]34O)O2` (tested in a mixture with another compound), the molecule was called inactive in experiment [1], in experiment [3], in experiment [5], in [6], in experiment [7] and in experiment [8]. Further, the molecule was classed as inactive in experiment [9].
Consider `O=C1c2ccccc2C(=O)N1SC(Cl)(Cl)Cl`, for which the outcome in [1], in experiment [3], in experiment [4], in experiment [5], in experiment [7] and in experiment [8] was inactive. Moreover, in experiment [9], the result was inactive.
`[2H]C1([2H])[n+]2ccccc2-c2cccc[n+]2C1([2H])[2H]`: the outcome in experiment [1], in [3], in [7] and in experiment [8] was inactive.

Source of the values: PubChem BioAssay (EPA / NIEHS).
